# Measured values as given in PubChem BioAssay (NCI).
# The panel holds about 83,000 compounds, 20% with a hit somewhere; the sample as a whole holds those more often.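 Negative percent growth values reflect cell death: -40 means 40% of the cells present at the start died, and -100 means all died.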 Activity calls are given as the source filed them.
# Test system: A498 renal
# Experiment: NCI-60 one-dose screen, 48 h (100 = growth as untreated, 0 = no growth, -100 = all killed)
# Details: 10 µM unless noted
# Protocol: Growth inhibition of the A498 human tumor cell line is measured as a screen for anti-cancer activity. Cells are grown in 96 well plates and exposed to the test compound for 48 hours. Compounds are tested at a single concentration, which is 10^-5 M for most compounds. The reported endpoint is percent growth (GI% or GIPRCNT), where numbers from 0 - 100% represent growth inhibition, and numbers from -100% - 0 represent cell death. For example, a value of 40 represents 60% growth inhibition. A value of 0 means no net growth occurred over the course of the experiment. A value of -40 indicates 40% of cells at the beginning of the experiment died by the end of the experiment. A value of -100 means all cells are dead at the end of the experiment.
# NCI-60 Human Tumor Cell Lines Screen was performed using the standard one-dose NCI protocol, which is described in more detail at https://dtp.cancer.gov/discovery_development/nci-60/default.htm.
# Compounds with GIPRCNT values below 10 were considered active. Activity score was based on GIPRCNT using the following formula: […]
# Score is 0 for GIPRCNT values of 100 or above, 50 for GIPRCNT values of 0, and 100 for GIPRCNT values of -100.
row,SMILES,growth
1,Cc1ccc([C@@H]2C[C@H](O)Cc3ccccc3N2)s1,91.2% (inactive)
2,Cc1c(CN(C)C)cc(C(C)C)cc1C(C)C,94.8% (inactive)
3,[2H]c1nc(=Nc2cc(NC(=O)C=C)c(N(C)CCN(C)C)cc2OC)[nH]c(-c2cn(C([2H])([2H])[2H])c3ccccc23)c1[2H],36.7% (inactive)
4,O=C(Nc1ccc(Cl)cn1)C1(c2ccccc2)CCCCC1,141% (inactive)
5,O=C(NCCNCCO)c1cc([N+](=O)[O-])cc([N+](=O)[O-])c1O,106% (inactive)
6,CC(=O)N1CCN(CCNC(=O)n2cc(-c3ccncc3)c(-c3ccc(O)c(Cl)c3)n2)CC1,118% (inactive)
7,CC1Cc2cc(F)ccc2-n2cccc21 (stereo not given),90.7% (inactive)
8,COc1ccc2c(N)ncc(C#Cc3cc(C(=O)Nc4ccc(CN5CCN(C)CC5)c(C(F)(F)F)c4)cnc3C)c2c1,15.4% (inactive)
9,c1ccc(C(=NNc2nc3ccccc3o2)c2ccccn2)nc1,-27% (active)
10,COC(=O)C(N)CC(C)C (stereo not given),105% (inactive)
11,CC(Br)c1nc2ccccc2cc1C(N)=O (stereo not given),94.7% (inactive)
12,O=c1c2c(c3ccccc3n1-c1ccccc1)NC(=S)NC2c1ccc(Cl)cc1 (stereo not given),50.6% (inactive)
13,Cc1sc(NC(=O)c2ccc(C(C)(C)C)cc2)c(C(=O)O)c1C,78.6% (inactive)
14,COc1ccc2oc(=O)cc(CN3C(=O)S/C(=C\c4ccc(Cl)cc4)C3=O)c2c1,106% (inactive)
15,COc1ccc(C2C3(C#N)C(N)=NC(=C(C#N)C#N)C23C#N)cc1OC (stereo not given),101% (inactive)
16,c1ccc(Nc2ncc3c(n2)-c2cccn2CC3)cc1,75.5% (inactive)
17,N#Cc1ccc(NC2c3ccccc3CC2O)cc1 (stereo not given),115% (inactive)
18,CCCCn1c(Cc2ccc(OC)cc2)nc2cc(OC)c(OC)cc2c1=O,62% (inactive)
19,CN1CCN(Cc2ccc(NC(=O)c3cncc(C#Cc4c(N)ncc5ccc(F)cc45)c3)cc2C(F)(F)F)CC1,15% (inactive)
20,C=CCSc1nnc(COc2ccc3c(C)c(Cc4ccccc4)c(=O)oc3c2C)o1,110% (inactive)

row,SMILES,growth
1,COC(=O)c1ccc2[nH]c(O)c(C(=Nc3ccc(N(C)C(=O)CN4CCN(C)CC4)cc3)c3ccc(OC)cc3)c2c1,-16.6% (active)
2,CSC1=Nc2c(c(C)c(-c3ccccc3)n2CCCCl)C2=NC(=O)CN12,46.9% (inactive)
3,CC(C)(CNC1CCCCC1)OC(=O)c1ccccc1,103% (inactive)
4,O=C(CCC(=O)N(CCO)CCO)N(CCO)CCO,120% (inactive)
5,CN(C)CCOC(=O)C(C)(C)C,103% (inactive)
6,CC(C)OC(=O)c1ccc2n1CCCc1cnc(Nc3ccccc3)nc1-2,63.5% (inactive)
7,CC(=O)Nc1nc(C)c(C(=O)N/N=C/N2CCCCC2)s1,119% (inactive)
8,CCCCCCC(C(=O)OCC)(C(=O)OCC)C1CCCCCC1,96.7% (inactive)
9,O=C(N/N=C\c1ccc(-c2ccc(Br)cc2)o1)c1cc2oc(-c3cccc(C(F)(F)F)c3)cc2[nH]1,87.6% (inactive)
10,CCOC(=O)NNc1[nH]c(-c2ccc(OC)cc2)cc1C#N,99.8% (inactive)
11,O=C1Nc2ccccc2/C1=C/c1cn(CC(O)Cn2cc(/C=C3\C(=O)Nc4ccccc43)c3ccccc32)c2ccccc12 (stereo not given),-73.2% (active)
12,O=C1/C(=C\c2cn(-c3nc(N4CCOCC4)nc(N4CCOCC4)n3)c3ccccc23)c2ccccc2N1c1c(Cl)cccc1Cl,-43.7% (active)
13,Oc1ccc(Br)cc1/C=N/NC(=S)NC12CC3CC(CC(C3)C1)C2,53.3% (inactive)
14,COc1ccc(/C=C/C(=O)/C=C/c2cc3ccccc3[nH]c2=O)cc1,100% (inactive)
15,CCCCCCCCCC[N+](C)(C)N,105% (inactive)
16,O=C(CCl)NC1c2ccccc2Oc2ccccc21,97.3% (inactive)
17,O=C(CBr)OCc1ccc([N+](=O)[O-])o1,117% (inactive)
18,Cc1nn(-c2ccccc2)c(N)c1N=C1NC(=O)/C(=C/c2ccc(Cl)cc2)S1,68.6% (inactive)
19,O=C(/C=C/c1c[nH]c2ccccc12)c1cc2ccccc2o1,102% (inactive)
20,c1ccc(-c2cn3ccnc3c(-c3ccc4ncn(C5CCCCC5)c4c3)n2)cc1,73.9% (inactive)
